# Laboratory results as given in PubChem BioAssay (EPA / NIEHS).
# Records with an inconclusive call do not appear. Activity calls are given as the source filed them. How the source made its calls: active means hit-call score of the fitted dose curve at least 0.9, where 1 is the maximum; inconclusive means response in the unintended direction; inactive means score below 0.9.
# Tests used:
# [1] = target: Bile acid receptor (Homo sapiens) (UniProt Q96RI1); assay: NVS_NR_hFXR_Antagonist: NovaScreen (NVS) Nuclear Receptor Binding Assay for human Farnesoid X Receptor Antagonism (FXR) (AID 2283350)
# Chain of Bile acid receptor (Homo sapiens) (Q96RI1 whole entry, looked up): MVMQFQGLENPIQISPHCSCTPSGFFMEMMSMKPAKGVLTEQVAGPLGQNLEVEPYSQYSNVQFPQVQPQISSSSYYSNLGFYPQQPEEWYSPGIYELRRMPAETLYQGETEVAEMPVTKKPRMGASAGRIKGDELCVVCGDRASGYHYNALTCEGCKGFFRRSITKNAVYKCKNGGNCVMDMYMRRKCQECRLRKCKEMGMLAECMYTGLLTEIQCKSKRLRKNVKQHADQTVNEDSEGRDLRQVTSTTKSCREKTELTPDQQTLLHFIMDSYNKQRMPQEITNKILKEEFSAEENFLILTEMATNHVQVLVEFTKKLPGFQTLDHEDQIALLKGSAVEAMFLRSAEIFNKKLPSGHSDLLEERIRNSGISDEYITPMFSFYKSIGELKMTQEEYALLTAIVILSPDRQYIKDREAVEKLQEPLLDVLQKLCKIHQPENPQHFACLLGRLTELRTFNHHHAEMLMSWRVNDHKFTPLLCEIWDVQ
# Method in brief: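 Cell-free TR-FRET ligand-binding read-out on human FXR (NR1H4) in antagonist mode, measured 1 h after dosing. Primary screen in duplicate at 25 uM, actives retested in concentration series; signal loss scored versus DMSO.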
# [2] = target: Estrogen receptor beta (Homo sapiens) (UniProt Q92731); assay: OT_ER_ERbERb_0480: Odyssey Thera (OT) 8-hour HEK293T Protein-Complementation Assay for Estrogen Receptor-beta/-beta Homodimer (AID 2283357);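 further: active means signal gain over DMSO baseline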
# Chain of Estrogen receptor beta (Homo sapiens) (Q92731 whole entry, looked up, the tested form may be a part): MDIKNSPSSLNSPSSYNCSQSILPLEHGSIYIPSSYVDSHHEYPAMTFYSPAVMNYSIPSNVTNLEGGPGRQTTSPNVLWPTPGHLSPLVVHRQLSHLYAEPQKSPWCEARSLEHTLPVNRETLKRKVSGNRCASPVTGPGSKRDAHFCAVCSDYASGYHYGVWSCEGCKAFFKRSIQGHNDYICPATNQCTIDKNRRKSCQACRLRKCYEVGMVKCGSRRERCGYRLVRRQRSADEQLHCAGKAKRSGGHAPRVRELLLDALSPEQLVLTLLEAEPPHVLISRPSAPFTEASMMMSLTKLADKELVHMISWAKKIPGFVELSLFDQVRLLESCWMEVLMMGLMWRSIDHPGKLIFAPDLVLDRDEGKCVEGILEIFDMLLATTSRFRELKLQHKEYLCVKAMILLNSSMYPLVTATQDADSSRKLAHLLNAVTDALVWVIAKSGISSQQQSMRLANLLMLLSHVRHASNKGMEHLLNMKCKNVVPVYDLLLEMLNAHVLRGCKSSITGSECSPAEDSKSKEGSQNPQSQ
# Method in brief: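 Cells (HEK293T, stable ER-beta LBD PCA pair) are treated 8 hours, fixed and Draq5-stained; signal is fluorescence intensity increase relative to vehicle, fitted in the gain direction.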
# [3] = target: Retinoic acid receptor alpha (Homo sapiens) (UniProt P10276); assay: NVS_NR_hRAR_Antagonist: NovaScreen (NVS) Nuclear Receptor Binding Assay for human Retinoic Acid Alpha Receptor Antagonism (RAR) (AID 2283358)
# Chain of Retinoic acid receptor alpha (Homo sapiens) (P10276 whole entry, looked up): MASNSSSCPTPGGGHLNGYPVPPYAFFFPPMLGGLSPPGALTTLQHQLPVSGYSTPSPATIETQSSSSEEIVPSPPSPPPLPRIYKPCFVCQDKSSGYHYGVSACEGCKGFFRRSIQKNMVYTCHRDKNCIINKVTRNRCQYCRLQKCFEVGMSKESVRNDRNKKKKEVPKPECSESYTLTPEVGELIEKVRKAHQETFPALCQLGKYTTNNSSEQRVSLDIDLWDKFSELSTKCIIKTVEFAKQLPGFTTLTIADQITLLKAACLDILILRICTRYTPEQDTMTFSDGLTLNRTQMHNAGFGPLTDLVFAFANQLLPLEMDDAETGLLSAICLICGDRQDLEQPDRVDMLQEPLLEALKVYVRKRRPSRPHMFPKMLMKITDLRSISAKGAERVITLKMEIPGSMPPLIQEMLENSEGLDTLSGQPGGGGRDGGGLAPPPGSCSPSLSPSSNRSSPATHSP
# Method in brief: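 TR-FRET, cell-free, antagonist format; 2 h incubation after dosing; DMSO = baseline; signal loss fitted; 25 uM duplicate primary, then conc. series.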
# [4] = target: Estrogen receptor (Homo sapiens) (UniProt P03372); assay: OT_ER_ERaERa_0480: Odyssey Thera (OT) 8-hour HEK293T Protein-Complementation Assay for Estrogen Receptor-alpha/-alpha Homodimer (AID 2283351);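 further: rise in fluorescence from reassembled reporter fragments on ERα LBD homodimer in nucleus or whole cell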
# Chain of Estrogen receptor (Homo sapiens) (P03372 whole entry, looked up, the tested form may be a part): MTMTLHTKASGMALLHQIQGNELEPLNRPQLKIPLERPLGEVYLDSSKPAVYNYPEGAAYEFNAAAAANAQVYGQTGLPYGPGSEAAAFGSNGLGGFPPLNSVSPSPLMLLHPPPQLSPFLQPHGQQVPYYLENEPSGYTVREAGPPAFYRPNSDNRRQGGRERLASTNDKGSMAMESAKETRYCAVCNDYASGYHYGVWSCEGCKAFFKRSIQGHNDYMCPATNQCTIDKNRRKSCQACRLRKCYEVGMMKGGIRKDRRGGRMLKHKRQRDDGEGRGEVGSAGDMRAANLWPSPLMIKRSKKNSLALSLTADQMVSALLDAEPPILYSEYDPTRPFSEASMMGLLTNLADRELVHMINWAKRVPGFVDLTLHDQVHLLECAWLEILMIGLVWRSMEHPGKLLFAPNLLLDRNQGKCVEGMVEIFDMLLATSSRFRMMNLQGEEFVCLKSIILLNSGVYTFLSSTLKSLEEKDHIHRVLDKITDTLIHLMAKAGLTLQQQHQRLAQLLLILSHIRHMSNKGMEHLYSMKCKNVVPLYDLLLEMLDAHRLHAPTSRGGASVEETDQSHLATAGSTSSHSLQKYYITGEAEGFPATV
# Method in brief: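 HEK293T, stable ERα LBD (aa 310-547) PCA homodimer; 8 h compound exposure; fluorescence intensity, laser scanning cytometer; positive fitting direction, DMSO baseline.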
# [5] = target: Estrogen receptor (Homo sapiens) + Estrogen receptor beta (Homo sapiens) (UniProt P03372+Q92731); assay: OT_ER_ERaERb_1440: Odyssey Thera (OT) 24-hour HEK293T Protein-Complementation Assay for Estrogen Receptor-alpha/-beta Homodimer (AID 2283356);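 further: heteromer of ER alpha and ER beta binding domains; hits raise reporter fluorescence and both agonists and antagonists give an increase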
# Chain of Estrogen receptor (Homo sapiens) + Estrogen receptor beta (Homo sapiens) (P03372 whole entry, looked up, the tested form may be a part): as above
# Chain of Estrogen receptor (Homo sapiens) + Estrogen receptor beta (Homo sapiens) (Q92731 whole entry, looked up, the tested form may be a part): as the sequence (Q92731 whole entry, looked up, the tested form may be a part) above
# Method in brief: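 24 h exposure; HEK293T PCA cells with ERα/ERβ LBD fragments; signal rise in nuclear or whole-cell fluorescence over vehicle.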
# [6] = target: human Peroxisome Proliferator-activated Receptor alpha (PPARa), PPARA (gene 5465) (UniProt Q07869); assay: NVS_NR_hPPARa: NovaScreen (NVS) Nuclear Receptor Binding Assay for human Peroxisome Proliferator-activated Receptor alpha (PPARa) (AID 2283359);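 further: activity means loss of TR-FRET signal versus DMSO baseline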
# Chain of human Peroxisome Proliferator-activated Receptor alpha (PPARa), PPARA (gene 5465) (Q07869 whole entry, looked up): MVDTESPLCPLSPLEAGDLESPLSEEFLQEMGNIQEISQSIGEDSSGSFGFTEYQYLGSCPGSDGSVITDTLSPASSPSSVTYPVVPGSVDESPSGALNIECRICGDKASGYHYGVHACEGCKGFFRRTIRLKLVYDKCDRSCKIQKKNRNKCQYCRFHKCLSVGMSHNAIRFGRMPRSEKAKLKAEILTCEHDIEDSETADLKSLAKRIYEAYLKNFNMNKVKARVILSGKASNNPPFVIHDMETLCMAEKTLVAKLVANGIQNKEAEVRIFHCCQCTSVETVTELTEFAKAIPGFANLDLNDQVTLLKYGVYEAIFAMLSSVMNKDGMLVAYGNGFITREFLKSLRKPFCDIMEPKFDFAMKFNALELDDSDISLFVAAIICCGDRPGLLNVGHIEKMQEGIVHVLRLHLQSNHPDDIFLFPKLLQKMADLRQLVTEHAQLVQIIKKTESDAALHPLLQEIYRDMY
# Method in brief: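 Chemicals were first screened in duplicate at 25 uM, and active ones were retested across concentration series. Binding was monitored by TR-FRET one hour after dosing, with decreased signal against DMSO counted as activity.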
# [7] = target: PGR (gene 5241) (UniProt P06401); assay: NVS_NR_hPR: NovaScreen (NVS) Nuclear Receptor Binding Assay for human Progestron Receptor (PR) (AID 2283360);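 further: active means loss of bound radioligand signal versus DMSO baseline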
# Chain of PGR (gene 5241) (P06401 whole entry, looked up): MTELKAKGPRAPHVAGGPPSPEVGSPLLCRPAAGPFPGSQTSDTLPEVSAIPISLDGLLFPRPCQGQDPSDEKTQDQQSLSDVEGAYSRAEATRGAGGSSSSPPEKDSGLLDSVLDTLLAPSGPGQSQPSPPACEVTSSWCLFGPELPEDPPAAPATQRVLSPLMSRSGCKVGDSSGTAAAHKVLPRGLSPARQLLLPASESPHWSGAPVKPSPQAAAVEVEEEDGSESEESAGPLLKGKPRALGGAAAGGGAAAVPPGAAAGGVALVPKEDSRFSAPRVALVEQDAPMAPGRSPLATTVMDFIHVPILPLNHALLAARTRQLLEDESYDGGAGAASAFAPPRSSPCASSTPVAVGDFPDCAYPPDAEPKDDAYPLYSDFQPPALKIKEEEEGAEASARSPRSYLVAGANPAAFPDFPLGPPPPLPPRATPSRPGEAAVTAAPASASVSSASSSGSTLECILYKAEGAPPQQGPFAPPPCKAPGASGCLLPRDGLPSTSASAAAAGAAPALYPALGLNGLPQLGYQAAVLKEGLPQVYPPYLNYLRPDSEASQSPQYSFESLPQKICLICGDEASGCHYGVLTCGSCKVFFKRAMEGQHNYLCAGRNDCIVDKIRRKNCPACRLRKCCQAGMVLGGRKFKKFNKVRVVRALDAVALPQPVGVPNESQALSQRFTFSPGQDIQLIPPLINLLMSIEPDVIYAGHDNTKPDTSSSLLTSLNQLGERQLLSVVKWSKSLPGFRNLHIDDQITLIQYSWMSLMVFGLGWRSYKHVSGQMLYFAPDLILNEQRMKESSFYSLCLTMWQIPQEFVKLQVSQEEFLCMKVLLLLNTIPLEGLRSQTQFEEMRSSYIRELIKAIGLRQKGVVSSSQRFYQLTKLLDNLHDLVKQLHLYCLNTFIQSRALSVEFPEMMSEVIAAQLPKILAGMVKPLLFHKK
# Method in brief: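 T47D lysate; tritiated or iodinated radioligand; scintillation count at 18 h. DMSO = negative control/baseline. Primary: 25 uM, duplicate. Secondary: concentration series for actives.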
compound,measurement,setting,value
C=CCc1cc(S(=O)(=O)c2ccc(O)c(CC=C)c2)ccc1O,AC50,[1],18.2 µM (active)
c1ccc2cc3ccccc3cc2c1,outcome,[2],inactive
OCc1ccccc1,outcome,[2],inactive
COc1cc(C(C)C)c2c(c1)S(=O)(=O)N(COc1cc(=O)n3cccc(OCCN4CCCCC4)c3n1)C2=O,outcome,[3],inactive
Cc1nc(-c2ccccn2)ncc1C(=O)Nn1cc(C)c2cc(F)ccc21,outcome,[3],inactive
Cc1nccn1-c1ccc(Sc2cccc(C3(C(N)=O)CCOCC3)c2)cc1,outcome,[4],inactive
same,AC50,[5],20.9 µM (active)
same,outcome,[6],inactive
same,AC50,[7],6.18 µM (active)
Cc1ccc(S(=O)(=O)NC(=O)NN2CCCCCC2)cc1,outcome,[4],inactive
same,outcome,[5],inactive
O=C(O)c1ccc2c(c1)nc(C(=O)NC1CCN(C3CC3)CC1)n2Cc1cc(-c2ccc(Cl)s2)on1,outcome,[4],inactive
same,outcome,[5],inactive
same,outcome,[6],inactive
OC[C@H]1O[C@@](CO)(O[C@H]2O[C@H](CO)[C@@H](O)[C@H](O)[C@H]2O)[C@@H](O)[C@@H]1O,outcome,[4],inactive
same,outcome,[5],inactive
same,outcome,[7],inactive
NC(=O)N(O)[C@@H]1COc2cc(OCc3ccccc3)ccc21,outcome,[4],inactive
same,outcome,[5],inactive
CCCCN1C(=O)[C@@H]([C@H](O)C2CCCCC2)NC(=O)C12CCN(Cc1ccc(Oc3ccc(C(=O)O)cc3)cc1)CC2,outcome,[4],inactive
same,outcome,[5],inactive
same,outcome,[6],inactive
CCCCCCCCCC,outcome,[4],inactive
same,outcome,[5],inactive
same,outcome,[7],inactive
CC(C)CC(C)O (stereo not given),outcome,[4],inactive
same,outcome,[5],inactive
NC(=O)NN=Cc1ccc([N+](=O)[O-])o1,outcome,[4],inactive
same,outcome,[5],inactive
NC(=O)N1c2ccccc2C=Cc2ccccc21,outcome,[4],inactive
same,outcome,[5],inactive
same,outcome,[2],inactive
same,outcome,[3],inactive
same,outcome,[7],inactive
Cn1cc[nH]c1=S,outcome,[4],inactive
same,outcome,[5],inactive
same,outcome,[7],inactive
O=C(O)c1cccc(C[C@@H]2COc3ccc(OCc4nc5cc(F)ccc5s4)cc3[C@@H]2O)c1,outcome,[4],inactive
same,outcome,[5],inactive
same,outcome,[6],inactive
OC(Cn1cncn1)(Cn1cncn1)c1ccc(F)cc1F,outcome,[4],inactive
same,outcome,[5],inactive
CNC(C)=O,outcome,[4],inactive
same,outcome,[5],inactive
same,outcome,[2],inactive
CC(C)C(=O)Nc1ccc([N+](=O)[O-])c(C(F)(F)F)c1,outcome,[4],inactive
same,outcome,[6],inactive
CCCCCCCCCCCCCCO,outcome,[4],inactive
same,outcome,[5],inactive
same,outcome,[6],inactive
C[C@]12C=CC(=O)C=C1CC[C@H]1[C@@H]3C[C@@H](O)[C@](O)(C(=O)CO)[C@@]3(C)C[C@H](O)[C@@]12F,outcome,[4],inactive
same,outcome,[7],inactive
CCCCCCCC1CCC(=O)O1 (stereo not given),outcome,[4],inactive
same,outcome,[5],inactive
CCn1nc(C)c2c1C(=O)NCC(c1ccc(O)cc1)=N2,outcome,[4],inactive
same,outcome,[5],inactive
NNC(=O)c1ccncc1,outcome,[4],inactive
same,outcome,[5],inactive
CC(C)CCCCCCOC(=O)C1CCCCC1C(=O)OCCCCCCC(C)C (stereo not given),outcome,[4],inactive
same,outcome,[5],inactive
O=S(=O)(O)c1ccc(N=Nc2c(O)ccc3cc(S(=O)(=O)O)ccc23)cc1,outcome,[4],inactive
same,outcome,[7],inactive
Cc1cccc(O)c1C,outcome,[4],inactive
same,outcome,[5],inactive
same,outcome,[2],inactive
O=C(O)CO,outcome,[4],inactive
same,outcome,[5],inactive
CCc1ccc(O)c(C(C)(C)C)c1,outcome,[4],inactive
same,outcome,[5],inactive
same,AC50,[2],11.9 µM (active)
same,outcome,[6],inactive
same,outcome,[7],inactive
Cc1ncc([C@@H](CCCCCCc2ccc3c(n2)NCCC3)CC(=O)O)cn1,outcome,[4],inactive
same,outcome,[5],inactive
same,outcome,[6],inactive
CCCCCCCC/C=C\CCCCCCCC(=O)OC[C@@H](O)[C@H]1OC[C@H](O)[C@H]1O,outcome,[4],inactive
same,outcome,[5],inactive
same,outcome,[3],inactive
same,AC50,[6],0.845 µM (active)
CC[C@H](C)C(=O)O[C@H]1C[C@H](O)C=C2C=C[C@H](C)[C@H](CC[C@@H](O)C[C@@H](O)CC(=O)O)[C@H]21,outcome,[4],inactive
same,outcome,[5],inactive
CCCOc1ccc(S(=O)(=O)N2CCN(CC)CC2)cc1-c1nc2c(CC)n(Cc3ccccn3)nc2c(=O)[nH]1,outcome,[4],inactive
same,outcome,[5],inactive
same,outcome,[7],inactive
OC(CCl)CCl,outcome,[4],inactive
same,outcome,[5],inactive
same,AC50,[6],40.2 µM (active)
CCCc1ccccc1,outcome,[4],inactive
same,outcome,[7],inactive
O=S1(=O)CCCO1,outcome,[4],inactive
same,outcome,[5],inactive
O=C1CN(N=Cc2ccc([N+](=O)[O-])o2)C(=O)N1,outcome,[4],inactive
same,outcome,[2],inactive
C[C@@H](Oc1ccc(CNC(=O)c2cccnc2Oc2ccc3c(c2)OCO3)c(F)c1)C(=O)O,outcome,[4],inactive
same,outcome,[5],inactive
same,outcome,[2],inactive
same,outcome,[7],inactive
O=C(NO)C1(NS(=O)(=O)c2ccc(Oc3ccc(F)cc3)cc2)CCOCC1,outcome,[4],inactive
same,outcome,[5],inactive
same,AC50,[7],6.3 µM (active)
